# Measured values as given in PMC4552634, “A New Set of Chemical Starting Points with Plasmodium falciparum Transmission-Blocking Potential for Antimalarial Drug Discovery” (PLoS ONE, 2015).
# The whole screen tested about 13,000 compounds, of which about 3,200 (25%) showed an effect of 50% or more. This is one part of the list.
# Test system: P. falciparum stage V gametocytes
# Design: BacTiter-Glo ATP luminescence viability of purified stage V gametocytes in 384-well plates, per cent inhibition versus DMSO
# Details: 48 h, 5 µM; inhibitor
row,SMILES,% Inhibition
1,CC(=O)N(C)c1cccc(CNc2cc(C)nc(Nc3ccc(C)cc3)n2)c1 [TCMDC-134005],7.958%
2,Cc1ccc(-n2nc(-c3ccccc3)c3cc(C(=O)NCCN)sc32)cc1 [TCMDC-124776],110.1%
3,Cl.O=C(Oc1ccc(C2CNCCc3c2cc(OC(=O)c2ccc(O)cc2)c(OC(=O)c2ccc(O)cc2)c3Cl)cc1)c1ccc(O)cc1 (centres unmarked) [TCMDC-141978],49.99%
4,O=S(=O)(c1csc2ccccc12)N(CCC(O)(C(F)(F)F)C(F)(F)F)Cc1cccc(O)c1 [TCMDC-133478],82.79%
5,CCCC(CC)n1ccc2c3c(N)nc(N)nc3ccc21 (stereo not drawn) [TCMDC-137948],17.27%
6,CC(C)Cn1cc(C2CCN(CCN3CCC(CNC(=O)c4ccc(-c5ccc(C#N)cc5)cc4)CC3)CC2)c2ccccc21 [TCMDC-138849],100.8%
7,COc1ccc2[nH]cc(C3CCN(CCCCCNC(=O)c4ccc(-c5ccccc5)cc4)CC3)c2c1 [TCMDC-139053],30.55%
8,O=C(Nc1ccc(-c2nc3ccccc3[nH]2)cc1)C1CCN(Cc2ccccc2)CC1 [TCMDC-124891],-65.72%
9,N=c1c2c(n(Cc3ccccc3)c3c1CCC3)CCCC2 [TCMDC-124229],-1.262%
10,CCCCCCCN1CCC(NC(=O)Nc2ccnc3ccc(OC)cc23)C(C(=O)OCC)C1.O=C(O)C(=O)O (stereo not drawn) [TCMDC-139929],-3.335%
11,CCN(CCCN1CCCCC1)c1cc(C)nc(Nc2ccc(C)c(F)c2)n1 [TCMDC-132437],25.13%
12,Cc1cc2nc(-c3ccc(C(=O)NCCCc4ccccc4)cc3)[nH]c2cc1C [TCMDC-140429],-39.85%
13,OC(CNC1CCCCCC1)c1ccc(Cl)c(Cl)c1 (centres unmarked) [TCMDC-141990],-11.57%
14,COCCNCc1ccc(-c2cccc(CN(C(=O)NCCc3ccccc3)C3CCN(Cc4ccccc4)CC3)c2)cc1 [TCMDC-140616],102.8%
15,N#Cc1ccc(CN2CCC(Oc3ccc(NC(=O)c4ccco4)cc3Cl)CC2)cc1 [TCMDC-133957],8.133%
16,O=[N+]([O-])c1ccc(Oc2c(Cl)cc(S(=O)(=O)NC3CCC(CN4CCC(c5c[nH]c6ccccc56)CC4)CC3)cc2Cl)c(Cl)c1 (centres unmarked) [TCMDC-140165],62.46%
17,O=C(C=Cc1ccc(Cl)c(Cl)c1)NCCCCCN1CCC(CCNC(=O)/C=C/c2ccccc2)CC1 [TCMDC-139566],81.69%
18,CN(c1cc(NC(=O)c2ccc(F)cc2)ccn1)C1CCN(Cc2ccc(C#N)cc2)CC1 [TCMDC-134979],11.6%
19,CC(CC(=O)NCC1(c2ccc(F)cc2Cl)CCOCC1)C(=O)c1ccc(Cl)cc1 (centres unmarked) [TCMDC-134256],68.04%
20,Fc1cccc(COc2ccc(Nc3ncnc4cc(/C=C/[C@@H]5CCCN5)sc34)cc2Cl)c1 [TCMDC-134401],10.77%
21,O=C(/C=C/c1ccc(Cl)c(Cl)c1)NCCCCCN1CCCC(CNC(=O)Nc2ccc(C(F)(F)F)cc2)C1 (centres unmarked) [TCMDC-139521],91.99%
22,O=C(c1cc(-c2ccco2)[nH]n1)N1CCN(S(=O)(=O)c2ccc(Cl)cc2)CC1 [TCMDC-124698],58.01%
23,CN(C)CCOc1cc(NC(=O)/C=C/c2cccc3ccccc23)ccc1I [TCMDC-139119],42.15%
24,CN(C)CCCn1c(N)c(-c2nc3ccccc3[nH]2)c2nc(C#N)c(C#N)nc21 [TCMDC-123729],113.1%
25,O=C(Nc1cccc(-c2cccc(-c3nc4ccccc4[nH]3)c2)c1)Nc1ccc(Cl)c(Cl)c1 [TCMDC-133276],-27.25%

row,SMILES,% Inhibition
1,CC(C)(CNCc1cccc(Oc2ccccc2)c1)c1nc(-c2ccc(Cl)c(O)c2)c(-c2ccnc(N)n2)[nH]1 [TCMDC-141167],23.98%
2,CN1CCCN(Cc2ccc(-c3cccc(NC(=O)c4cccc(Cl)c4)c3)cc2)CC1 [TCMDC-132641],27.52%
3,COCCN1CCN(Cc2cccc(-c3ccc(-c4nc5ccccc5[nH]4)cc3)c2)CC1 [TCMDC-133023],-14.55%
4,COc1ccc(-c2cnc(N)c(-c3ccc(C(N)=O)cc3)c2)cc1OC [TCMDC-133349],67.55%
5,CC(C)c1ccc(NC(=O)c2ccc(CN3CCCN(CC4CCCCC4)CC3)cc2)cc1 [TCMDC-136417],-19.72%
6,NC(=O)c1cccc(C(=O)Nc2ccc(-c3cccc(-c4nc5ccc(C(F)(F)F)cc5[nH]4)c3)cc2)c1 [TCMDC-132200],-70.46%
7,O=C(Nc1nccs1)c1sc2ccccc2c1O [TCMDC-124521],-6.294%
8,COc1ccc(N2CCN(CCCNC(=O)c3ccc(NC(=O)c4cc(Cl)cc(Cl)c4)cc3)CC2)c(OC)c1 [TCMDC-138244],-9.881%
9,CC(C)c1ccc(CN2CCCCC(NC(=O)c3cc(-c4ccccc4F)cs3)C2)cc1 (centres unmarked) [TCMDC-134462],-8.212%
10,COc1cc2ncnc(Nc3ccc(OCc4ccccc4)c(I)c3)c2cc1OC [TCMDC-131944],-25.01%
11,COc1ccc2nccc([C@@H](O)CN3CCC(NCc4cc5ccccc5nn4)CC3)c2c1 [TCMDC-140972],-3.79%
12,CC[C@H]1CN2CC[C@H]1C[C@H]2[C@H](O)c1cc(-c2ccc(C)cc2)nc2ccc(OC)cc12 [TCMDC-141192],31.69%
13,CC(C)(C)c1ccc(CN(C[C@@H](O)CNS(=O)(=O)c2cc(Cl)cc(Cl)c2)C(C)(C)C)cc1 [TCMDC-135386],-63.29%
14,CCCCc1cc(NCC)nc(Nc2ccc(OC)cc2)n1 [TCMDC-133991],-52.54%
15,COc1cccc(NC(=O)NC2CCN(c3ccnc(Nc4ccc(F)cc4)n3)C2)c1 (centres unmarked) [TCMDC-133602],-32.07%
16,CC(C)CNCc1ccc(-c2cccc(CN(CCN(C)C)C(=O)CCC3CCCC3)c2)cc1 [TCMDC-140553],109.4%
17,COc1ccc2nccc(N3CCC(CCNCc4cc5c(cn4)OCCO5)CC3)c2n1 [TCMDC-133538],80.45%
18,COc1ccc2nc(C)cc(Nc3ccc(Oc4ccc5ccccc5c4Cl)c(Cl)c3)c2c1 [TCMDC-124244],45.95%
19,N#Cc1ccc(/C=C/C(=O)NCCCCCN2CCCN(C(=O)Nc3ccc(Cl)c(C(F)(F)F)c3)CC2)cc1 [TCMDC-136110],28.79%
20,CCCc1ccc(-c2csc(NC(=O)c3ccc([N+](=O)[O-])o3)n2)cc1 [TCMDC-125314],1.071%
21,CN(C)c1ccc(CN2CCC(NC(=O)c3ccc(-c4ccccc4F)s3)CC2)cc1 [TCMDC-134326],-40.45%
22,CS(=O)(=O)N1CC2(CCN(CCC(NC(=O)NCc3ccccc3Cl)c3ccc(Cl)c(Cl)c3)CC2)c2ccccc21 (centres unmarked) [TCMDC-141768],10.44%
23,CC(C)c1ccc(NC(=O)Nc2ccc(CCNCCCc3ccccc3)cc2)cc1 [TCMDC-140707],4.807%
24,Cc1ccccc1C1CCN(C2CCC(NC(=O)c3ccc(-c4ccccn4)s3)CC2)CC1 (centres unmarked) [TCMDC-134106],-14.35%
25,COc1ccccc1OCCN(CC(O)COc1cccc2[nH]c3ccccc3c12)CC(O)COc1cccc2[nH]c3ccccc3c12 (centres unmarked) [TCMDC-141980],-17.57%

row,SMILES,% Inhibition
1,COc1ccc(-c2nc(NC(=O)Cc3ccc(OC)c(OC)c3)sc2C)cc1 [TCMDC-123619],10.74%
2,CCCC(CNCc1cccc(I)c1)CNc1cc(=O)c2ccccc2[nH]1 (stereo not drawn) [TCMDC-139433],23.15%
3,ON=C1CCc2cc(-c3cc(-c4ccc(OC5CCNCC5)cc4)oc3-c3ccncc3)ccc21 [TCMDC-141381],91.63%
4,CC(C)[C@H](NC(=O)c1c(F)cccc1F)C(=O)Nc1ccc(Cc2nc3ccccc3s2)cc1 [TCMDC-125031],63.22%
5,Cc1cccc2nc(-c3ccc(-c4ccc(NC(=O)C(C)CN5CCN(C)CC5)cc4)s3)[nH]c12 (centres unmarked) [TCMDC-137154],-22.77%
6,CN1CCN(Cc2cccc(-c3cc4nccc(Nc5ccc(Oc6ccccc6)cc5)c4cc3Cl)c2)CC1 [TCMDC-138460],0.7486%
7,COCC(C)n1c(SCC(=O)Nc2cc(C(F)(F)F)ccc2Cl)nc2ccccc2c1=O (centres unmarked) [TCMDC-125436],2.32%
8,O=C(NC1CCC(CN2CCC(c3c[nH]c4ccccc34)CC2)CC1)c1ccc(-c2ccccc2[N+](=O)[O-])o1 (centres unmarked) [TCMDC-140295],-19.57%
9,Cn1nccc1C(=O)NCCNCc1ccc(-c2ccc(-c3nc4cc(C(F)(F)F)ccc4[nH]3)cc2)cc1.O=C(O)C(F)(F)F [TCMDC-133013],-32.96%
10,CCc1cn(C)c2c(N3CCCC3=O)cc(C(=O)N[C@@H](Cc3ccccc3)[C@H](O)CNC3CCCCC3)cc12 [TCMDC-135198],56.93%
11,O=C(O)C(F)(F)F.O=C1CCCN1CCCNCc1cccc(-c2ccc(-c3nc4cc(C(F)(F)F)ccc4[nH]3)s2)c1 [TCMDC-132757],-29.57%
12,COc1ccc(C(=O)CC(=O)c2ccc(OC)cc2OC)c(OC)c1 [TCMDC-123465],12.1%
13,O=C(/C=C/c1ccc(Cl)c(Cl)c1)NCCCCCCN1CCN(C(=O)Nc2cc(Cl)nc(Cl)c2)CC1 [TCMDC-135891],-18.09%
14,CCN(CC)CCN(Cc1ccc(-c2ccc(C(F)(F)F)cc2)cc1)C(=O)Cn1c(CCc2cc(F)cc(F)c2)nc(=O)c2ccccc21 [TCMDC-140956],70.83%
15,CC(Oc1ccc(Cl)cc1)C(=O)Nc1cc(C(F)(F)F)ccc1-n1cncn1 (centres unmarked) [TCMDC-125023],17.82%
16,CCN(CC)CCCC(C)Nc1cc(C=Cc2ccc([N+](=O)[O-])cc2)nc2ccc(OC)cc12.O=P(O)(O)O (centres unmarked) [TCMDC-124247],98.87%
17,CC(C)(C)NC(=O)C(c1ccc(F)cc1)N(C(=O)c1ccc(CN2CCOCC2)o1)c1ccc(C2CCCCC2)cc1 (centres unmarked) [TCMDC-125562],-47.12%
18,Nc1cccc(CNCc2ccc(-c3ccc(-c4nc5ccccc5[nH]4)s3)cc2)c1 [TCMDC-132927],-10.94%
19,O=C(CN1CCN(S(=O)(=O)C=Cc2ccccc2)CC1)Nc1cc(C(F)(F)F)ccc1Cl [TCMDC-124538],-9.823%
20,CCN1CCN(c2cc(C)c3cc(NC(=O)c4cccc([N+](=O)[O-])c4)ccc3n2)CC1 [TCMDC-125577],8.914%
21,Cc1c2ccncc2c(C)c2c1[nH]c1ccccc12 [TCMDC-125546],-37.29%
22,Oc1ccc(CCNCCCCCCNCCc2ccc(-c3ccccc3)cc2)cc1O [TCMDC-131268],113.1%
23,CN1CCC(NCc2cccc(-c3ccc(S(=O)(=O)NCc4ccccc4)cc3)c2)CC1 [TCMDC-132213],49.72%
24,CCn1c(C2CCN(CCC3CCN(C(=O)/C=C/c4ccc(Cl)c(Cl)c4)CC3)CC2)nc2ccccc21 [TCMDC-140221],-5.757%
